Screening data as filed in PubChem BioAssay.
Only some compounds are listed: those with a hit (about 20% of all), similar ones and a draw of the others.
Pf growth 96h = P. falciparum growth inhibition at 96 hour, primary screen for plastid delayed-death inhibitors. Potency, µM (highest dose often 28.7 µM), usual class: inhibitors. P. falciparum luciferase reporter growth, 96 h. 6.9% of 320,000 active. AID 504834
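Parasite growth measured via integrated firefly luciferase reporter in P. falciparum. Infected erythrocytes at 2% hematocrit, 0.05% parasitemia final were treated 96 hours at 37 C under 5% CO2, and luminescence was read.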
HCMV inh = inhibitors of human cytomegalovirus; 4.5% of 410,000 active; HFF cells, HCMV-luciferase reporter, 72 h; active compounds read low; activity change, negative = inhibition, % at 57.5 µM; AID 1259415; in the data active means activity change below about -60%; inconclusive means no clear call, values can overlap the other calls; inactive means above about -39%
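Screen run at 2 compound doses on HFFs infected with reporter HCMV, MOI 1 PFU/cell. Luciferase activity from cell lysates at 72 h post infection gave inhibition relative to buffer-only and Salinomycin wells.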
Cycloheximide cs = counter-screen hit for Shiga toxin inhibitors, cycloheximide. cell reporter, cycloheximide protein synthesis inhibition counterscreen. max response, %. 12% of 300,000 active. AID 2314; in the data active means max response mostly above about 13%, no sharp cut-off; inactive means mostly below about 14%; further: read at 38.3 µM for the half of the compounds with a filed dose
Shiga inhibitor = blocks Shiga toxin action in Vero cells | Vero cells, Shiga toxin protein synthesis inhibition reporter | inhibition, % at 38.7 µM | 9.2% of 290,000 active | AID 2315; in the data active means inhibition mostly above about 28%, no sharp cut-off; inactive means mostly below about 43%
Pf growth 48h = P. falciparum growth inhibition at 48 hours (one generation); P. falciparum luciferase growth in erythrocytes, 48 h; Potency, µM (titrated, usually from 28.7 µM), hits mostly inhibitors; 5.9% of 310,000 active; AID 504832
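Compounds are pin-transferred into medium, infected erythrocytes (2% hematocrit, 0.1% parasitemia final) are added, and plates sit one parasite generation at 37 C in 5% CO2. Detection reagent is then added and luminescence measured.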
A number is an active result. Unless noted, the call rests on the fitted dose curve; in most records, active means well fitted inhibition curve with a large enough effect; inconclusive means small, poorly fitted or top-dose-only effect, or another doubt; inactive means no such curve, though single readings can be large or run the other way.

Results for COc1cccc(NC(=O)Nc2ccc(Br)cn2)c1 ?
Pf growth 96h: inactive; HCMV inh: inactive; Cycloheximide cs: 26; Shiga inhibitor: 78; Pf growth 48h: inactive

Results for CCC1CCc2nc3sc(C(=O)Nc4ccc(C)cc4)c(N)c3cc2C1 (configuration not stated) ?
HCMV inh: inactive

Results for Cn1c(SCC(=O)NCc2ccco2)nnc1-c1ccc(S(=O)(=O)N2CCOCC2)cc1 ?
Pf growth 96h: 12µM; HCMV inh: inactive; Cycloheximide cs: inactive; Shiga inhibitor: inactive; Pf growth 48h: inactive

Results for CCOc1ccc(C(=O)NCC(=O)NCCCn2nc(C)cc2C)cc1OCC ?
Pf growth 96h: inconclusive; HCMV inh: inactive; Cycloheximide cs: inactive; Shiga inhibitor: inactive; Pf growth 48h: inconclusive

Results for COc1ccccc1N1CCN(C(=O)C(=O)c2cn(CC(=O)N3CCCCCC3)c3ccccc23)CC1 ?
Pf growth 96h: 7.4µM; HCMV inh: inactive; Cycloheximide cs: inactive; Shiga inhibitor: inactive; Pf growth 48h: 9.3µM

How did CC(C)(C)C1CCc2c(sc(NC(=O)c3cccc(Cl)c3)c2C(N)=O)C1 (configuration not stated) do in these assays?
HCMV inh: inactive

What do the screens show for `Cc1cc2c(c(SCC(=O)NCc3ccccc3Cl)n1)C(=O)OC2`?
Pf growth 96h: inactive; HCMV inh: inactive; Cycloheximide cs: inactive; Shiga inhibitor: inactive; Pf growth 48h: inactive

What do the screens show for `O=C(c1ccccc1Cl)N(Cc1ccco1)Cc1ccco1`?
HCMV inh: inactive

What do the screens show for `S=c1[nH]nc(COc2ccccc2)n1/N=C/c1c(Cl)cccc1Cl`?
Pf growth 96h: inactive; HCMV inh: -103; Cycloheximide cs: inactive; Shiga inhibitor: inactive

How did COc1ccc(NC(=O)N(Cc2cc3cc(C)ccc3[nH]c2=O)CC2CCCO2)cc1 (configuration not stated) do in these assays?
Pf growth 96h: inactive; HCMV inh: inactive; Cycloheximide cs: inactive; Shiga inhibitor: inactive; Pf growth 48h: 3.3µM

Results for CC1=NN(C(=O)c2ccccc2C)C(O)(c2ccc(Cl)cc2)C1 (configuration not stated) ?
Pf growth 96h: 10µM; HCMV inh: inactive; Cycloheximide cs: inactive; Shiga inhibitor: inactive; Pf growth 48h: inactive

Results for O=C(O)C1=C[C@H](C2CC2)C[C@H](OCc2ccc(CO)cc2)O1 ?
HCMV inh: inactive

What do the screens show for `COc1ccc(-c2cnn3c4c(c(C)nc23)CCN4C(C)C)cc1OC`?
Pf growth 96h: inactive; HCMV inh: inactive; Cycloheximide cs: 27; Shiga inhibitor: 47; Pf growth 48h: inactive

Results for CCCCN1Cc2cc(C(=O)c3cc(OC)ccc3O)cnc2NC1=O ?
Pf growth 96h: 9.3µM; HCMV inh: inactive; Cycloheximide cs: inactive; Shiga inhibitor: inactive; Pf growth 48h: inconclusive

What do the screens show for `CCCS(=O)(=O)NC(=O)C1(C)CCN(C(=O)CSc2ccccc2)C1` (configuration not stated)?
HCMV inh: inactive

What do the screens show for `O=C(Nc1cccc2cccnc12)c1cccc([N+](=O)[O-])c1`?
Pf growth 96h: inactive; HCMV inh: inactive; Cycloheximide cs: 35; Shiga inhibitor: 69; Pf growth 48h: inactive

What do the screens show for `Cc1ccc2nc(SCC(=O)N3CCOCC3)[nH]c2c1`?
Pf growth 96h: inactive; HCMV inh: inactive; Cycloheximide cs: 38; Shiga inhibitor: 56

How did Cc1ccc(CNC(=O)c2cc3c(C)nc4ccccc4c3o2)cc1 do in these assays?
Pf growth 96h: inactive; HCMV inh: -70; Cycloheximide cs: inactive; Shiga inhibitor: inactive; Pf growth 48h: inactive

What do the screens show for `COc1ccc(NC(=O)COc2ccc(N(C)S(=O)(=O)c3ccc(Cl)cc3)cc2)cc1`?
Pf growth 96h: inconclusive; HCMV inh: inactive; Pf growth 48h: 11.7µM

How did CC1=C(C(=O)Nc2ccc(Cl)cc2)C(c2ccccc2)n2ncc(C(=O)Nc3ccccc3)c2N1 (configuration not stated) do in these assays?
HCMV inh: inactive

Results for O=C(CCSc1ccccc1)N1CCCC1 ?
Pf growth 96h: inactive; HCMV inh: inactive; Cycloheximide cs: 46; Shiga inhibitor: 79; Pf growth 48h: inactive

Results for O=C(c1ccc(Cl)cc1)N1CCN(c2ccc(F)cc2)CC1 ?
Pf growth 96h: inactive; HCMV inh: inconclusive; Cycloheximide cs: inactive; Shiga inhibitor: inactive; Pf growth 48h: inactive

How did Cc1c(Cl)cccc1-c1ccc(/C=N/n2cnnc2)o1 do in these assays?
Pf growth 96h: 8.28µM; HCMV inh: inactive; Cycloheximide cs: inactive; Shiga inhibitor: inactive

Results for O=C(Cn1c(=O)n(-c2ccccc2)c(=O)c2sc3ccccc3c21)N1CCCC1 ?
HCMV inh: inactive

How did Cc1ccc(Nc2cc(-n3nc(C)cc3C)ncn2)c(C)c1 do in these assays?
Pf growth 96h: inactive; HCMV inh: inactive; Cycloheximide cs: inactive; Shiga inhibitor: inactive; Pf growth 48h: inconclusive

How did Cc1cc2oc3c(c(=O)c2cc1C)C(c1ccc(F)cc1)N(CCCN1CCOCC1)C3=O (configuration not stated) do in these assays?
Pf growth 96h: 10.4µM; HCMV inh: inactive; Cycloheximide cs: inactive; Shiga inhibitor: inactive; Pf growth 48h: 11.7µM

What do the screens show for `COc1cc(OC)cc(C(=O)NNC(=O)CCC2CCCC2)c1`?
HCMV inh: inactive

What do the screens show for `CCOC(=O)c1c(C)[nH]c(C)c1S(=O)(=O)NCC(=O)Nc1cccc(C#N)c1`?
HCMV inh: inactive

How did Cc1ccc2[nH]c3c(c2c1)CCCC3NC(=O)CCl (configuration not stated) do in these assays?
Pf growth 96h: 13µM; Cycloheximide cs: inactive; Pf growth 48h: 2.3µM

What do the screens show for `COc1ccc(C2=C3CCC[C@]4(C)CCO[C@]34C=CC2=O)cc1`?
HCMV inh: inactive

Results for CCc1ccc(-c2nc(CN3CCC(C(=O)NCc4ccc(F)cc4)CC3)c(C)o2)cc1 ?
Pf growth 96h: inconclusive; HCMV inh: inactive; Cycloheximide cs: inactive; Shiga inhibitor: inactive; Pf growth 48h: 13µM

How did CCN1CCN(C(=S)c2ccc(OCC(=O)NCc3ccccc3)cc2)CC1 do in these assays?
Pf growth 96h: inactive; HCMV inh: inactive; Cycloheximide cs: inactive; Shiga inhibitor: inactive; Pf growth 48h: inactive

What do the screens show for `COc1ccc(NC(=O)Cc2ccc(C)cc2)c([N+](=O)[O-])c1`?
Pf growth 96h: inactive; HCMV inh: inactive; Cycloheximide cs: inactive; Shiga inhibitor: inactive; Pf growth 48h: inactive

Results for COCCNC(=O)C1(C)CCCN(Cc2cc(-c3ccccc3)n(C)n2)C1 (configuration not stated) ?
HCMV inh: inactive
